Rab9 promoter act – activates the Rab9 promoter; Huh7 Rab9 promoter-luciferase reporter, luminescence, 24 h; Potency, µM (top dose mostly 9.22 µM), most hits filed as activators; 320,000 compounds, 2.8% hits; further: nearly all actives have a fitted effect of over 60% in size
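Stable Rab9-luc Huh7, 1500 cells/well, 2 h settle; cmpd in DMSO, 24 h, 37 °C/5% CO2; luciferase reagent 10 min RT; luminescence.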
FLuc modulator – inhibits or activates purified firefly luciferase, miR-21 counter-screen | AID 588342 | Potency, µM (series often up to 57.5 µM), actives largely listed as inhibitors | 360,000 compounds, 6.9% hits | purified FLuc, Km substrates, luminescence inhibition; further: nearly all actives have a fitted effect of over 55% in size
Target sequence (P08659 whole entry, looked up): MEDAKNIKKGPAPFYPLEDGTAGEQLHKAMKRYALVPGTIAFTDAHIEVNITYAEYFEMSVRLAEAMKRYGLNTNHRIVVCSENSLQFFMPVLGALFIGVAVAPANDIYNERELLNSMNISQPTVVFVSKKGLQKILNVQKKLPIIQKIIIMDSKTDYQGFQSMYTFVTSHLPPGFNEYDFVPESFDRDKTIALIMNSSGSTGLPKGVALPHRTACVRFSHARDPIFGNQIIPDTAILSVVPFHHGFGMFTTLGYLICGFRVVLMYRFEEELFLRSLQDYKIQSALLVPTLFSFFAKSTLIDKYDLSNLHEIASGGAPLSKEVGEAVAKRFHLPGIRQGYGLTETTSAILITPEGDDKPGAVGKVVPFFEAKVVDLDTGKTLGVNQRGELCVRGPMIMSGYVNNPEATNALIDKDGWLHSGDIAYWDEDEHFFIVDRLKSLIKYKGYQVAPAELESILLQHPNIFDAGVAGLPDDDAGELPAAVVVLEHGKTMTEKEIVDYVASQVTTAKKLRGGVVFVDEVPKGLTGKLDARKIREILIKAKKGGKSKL
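Biochemical qHTS of compounds, final roughly 60 µM downward over six points, against 10 nM purified firefly luciferase using Km concentrations of substrates (10 uM D-luciferin, 10 uM ATP) in Tris acetate pH 7.5 buffer; luminescence output.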
ELG1 genotoxic – inducers of genotoxicity in HEK293T ELG1-luciferase cells | HEK293T ELG1-luciferase reporter, luminescence, 16 h | Potency, µM (titrated, usually from 46 µM), hits mostly activators | 330,000 compounds, 1.3% hits | AID 504466; further: nearly all actives have a fitted effect of over 60% in size
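DMSO vehicle served as control against compound-treated ELG1-luciferase HEK293T cells; exposure lasted 16 hr at 37 °C and 5% CO2, followed by ONE-Glo luminescence detection after 30 min.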
ELG1 repair inh – ELG1-dependent DNA repair inhibition; HEK293T ELG1-luciferase reporter, luminescence, 16 h; DNA damage induced by 5-fluorouridine; 330,000 compounds, 2.3% hits; AID 504467; Potency, µM (series often up to 46.1 µM), actives largely listed as inhibitors; further: nearly all actives have a fitted effect of over 55% in size
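HEK293T cells expressing luciferase-tagged ELG1 (2,000/well) received 5-Fluorouridine plus compound or DMSO for 16 hr at 37 °C. Luciferase was read by ONE-Glo luminescence after 30 min at room temperature.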
NPC1 prom act – activates the NPC1 promoter. Huh7 NPC1 promoter luciferase reporter, 24 h. Potency, µM (titrated, usually from 9.22 µM), actives largely listed as activators. 320,000 compounds, 2.4% hits. AID 485313; further: nearly all actives have a fitted effect of over 60% in size
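NPC1 promoter–luciferase Huh7 cells; 24 h compound; luminescence.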
SMN2 splice up – increases expression of the SMN2 splice variant; AID 1458; HEK293 SMN2-luciferase splicing reporter, luminescence, 30-36 h; Potency, µM (top dose mostly 46.1 µM), most hits filed as activators; 210,000 compounds, 2.8% hits; further: nearly all actives have a fitted effect of over 55% in size
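HEK293 cells carry an SMN2 minigene-luciferase reporter in which exon 7 inclusion puts luciferase in frame. Cells were seeded at 2000 cells/well, attached for 10-12 hours, then exposed to compounds for 30-36 hours at 37C before ONE-Glo luminescence.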
Large screens that a line does not name were inactive. This is a sample that favours compounds with a hit; in the whole collection about 9.2% have one here. The call rests on the fitted dose curve; in most records, active means well fitted curve in the direction sought with a large enough effect; inconclusive means small, poorly fitted or top-dose-only effect, or another doubt; inactive means no such curve, though single readings can be large; an effect the other way counts as inactive or inconclusive.

Cc1ccc(OC(C)C(=O)Nc2ccccc2C(=O)N2CCOCC2)cc1 (stereo not given)	none (no result: SMN2 splice up)
COc1ccccc1Nc1nn2c(=O)c3ccc(C(=O)NCCC4=CCCCC4)cc3nc2s1	none (no result: Rab9 promoter act, ELG1 genotoxic, ELG1 repair inh, NPC1 prom act, SMN2 splice up)
CC(C)N(CCNCC(O)COc1ccc(C(C)(C)c2ccccc2)cc1)C(C)C (stereo not given)	none
CC1Cc2ccccc2N1C(=O)CSc1nnc(Cc2ccccc2)n1CCc1ccccc1 (stereo not given)	ELG1 repair inh 18µM
CN(C)c1nnnn1-c1ccc(OC(F)(F)F)cc1	none
COC(=O)c1ccc(NC(=O)c2cc3sccc3n2C)cc1	FLuc modulator 11µM (no result: SMN2 splice up)
CCOC(=O)C1C(C(=O)OC)=C(C2=CCCCC2)c2ccccc2N1S(=O)(=O)C(F)(F)F (stereo not given)	ELG1 repair inh 18µM (no result: Rab9 promoter act, FLuc modulator, NPC1 prom act, SMN2 splice up)
CSc1ccc(-c2nnn(Cc3ccc(C)cc3)n2)cc1	Rab9 promoter act inconclusive, FLuc modulator 11µM, ELG1 genotoxic inconclusive, ELG1 repair inh inconclusive, NPC1 prom act inconclusive
CCC(=O)NC(=S)Nc1ccc(NC(=O)c2ccc([N+](=O)[O-])cc2Cl)cc1	ELG1 repair inh 5.8µM
O=C(Nc1cc(Cl)ccc1Cl)c1noc2c1CCCC2	none (no result: SMN2 splice up)
Cc1cccc(NC2=C/C(=N/S(=O)(=O)c3cccs3)c3ccccc3C2=O)c1	ELG1 repair inh 4.1µM
COc1cc(OC)c(NC(=O)c2cc(CN3CCOCC3)on2)cc1Cl	none (no result: Rab9 promoter act, ELG1 genotoxic, ELG1 repair inh, NPC1 prom act, SMN2 splice up)
Cc1ccc(OCC(=O)Nc2ccc3nn(-c4ccc(Cl)cc4)nc3c2)cc1	none (no result: Rab9 promoter act, ELG1 genotoxic, ELG1 repair inh, NPC1 prom act)
O=[N+]([O-])c1ccccc1N/N=C/c1cccc(O)c1O	FLuc modulator 1.5µM, ELG1 genotoxic 10µM, ELG1 repair inh inconclusive, NPC1 prom act 3.5µM (no result: SMN2 splice up)
CCCCC(=O)c1c(O)c2ccccc2oc1=O	FLuc modulator inconclusive, ELG1 repair inh inconclusive
O=C(NCCS(=O)(=O)N1CCN(c2ccc(F)cc2)CC1)C(c1ccccc1)c1ccccc1	none (no result: Rab9 promoter act, ELG1 genotoxic, ELG1 repair inh, NPC1 prom act, SMN2 splice up)
O=S(=O)(c1cccc(Br)c1)N1CCN(c2ccnc3cc(Cl)ccc23)CC1	none (no result: SMN2 splice up)
CCCN1CCN(C(=O)Cn2ncc3c4ccccc4n(Cc4cccc(Cl)c4)c3c2=O)CC1	none (no result: Rab9 promoter act, ELG1 genotoxic, ELG1 repair inh, NPC1 prom act)
CN1CCN(NC(=O)c2cn(-c3ccccc3)nc2-c2cccs2)CC1	FLuc modulator inconclusive
COc1ccc(C(=O)Nc2ccccc2C(=O)N/N=C/c2ccncc2)cc1OC	Rab9 promoter act inconclusive, FLuc modulator 0.24µM, ELG1 repair inh inconclusive, NPC1 prom act 2µM (no result: SMN2 splice up)
CCOC(=O)C1=C(C)NC(C)=C(C(=O)OCC)C1C(=O)OCC(N)=O	none
COCCCNC(=O)Cn1c(=O)n(CCCCCC(=O)NCc2ccc3c(c2)OCO3)c(=O)c2sccc21	none
c1ccc(-c2ccc(CN3CCSCC3)cc2)cc1	FLuc modulator 27µM, ELG1 repair inh inconclusive (no result: SMN2 splice up)
O=S(=O)(c1cc(F)ccc1F)N1CCC2(CC1)OCCO2	Rab9 promoter act 4µM, FLuc modulator 12µM, ELG1 genotoxic 9.2µM, ELG1 repair inh inconclusive, NPC1 prom act 3.5µM (no result: SMN2 splice up)
COc1cccc(NC(=O)COC(=O)c2c(F)cccc2Cl)c1	Rab9 promoter act inconclusive, FLuc modulator inconclusive, ELG1 genotoxic inconclusive (no result: SMN2 splice up)
COc1ccc(NC(=O)Nc2cccs2)cc1OC	FLuc modulator 21µM, ELG1 genotoxic inconclusive, ELG1 repair inh inconclusive
Cc1cccc(-n2c(=S)[nH]c3nc4c(cc3c2=O)COC(C)(C)C4)c1	ELG1 repair inh inconclusive (no result: SMN2 splice up)
CCOc1c(Nc2ccc(C(C)C)cc2)c(=O)c1=O	FLuc modulator 13.5µM (no result: SMN2 splice up)
CSc1cccc(NC(=O)C2CCN(S(=O)(=O)c3ccc4[nH]c(=O)ccc4c3)CC2)c1	none (no result: Rab9 promoter act, ELG1 genotoxic, ELG1 repair inh, NPC1 prom act, SMN2 splice up)
COc1cc(/C=N/NC(=O)CC2(C)OCCCO2)ccc1OCc1ccccc1	FLuc modulator inconclusive, ELG1 repair inh inconclusive
O=C(COc1ccc2ccccc2c1Br)Nc1cccnc1	FLuc modulator 4.8µM, ELG1 repair inh inconclusive, NPC1 prom act inconclusive (no result: SMN2 splice up)
Cc1nc2cc(C(=O)O)ccc2s1	Rab9 promoter act 2.8µM, FLuc modulator 17µM, ELG1 genotoxic inconclusive, ELG1 repair inh inconclusive, NPC1 prom act 1.4µM, SMN2 splice up 11µM
